Results as given in PubChem BioAssay (NCI).
The panel holds about 83,000 compounds, 20% with a hit somewhere; the sample as a whole holds those more often.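 Testing used 96-well plates and a 48-hour single-concentration exposure. Example: -40 means 40% of the starting cells died.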 Activity calls are given as the source filed them. How the source made its calls: active means growth percent below 10; inactive means the rest.

Legend:
Assay in all cases: NCI-60 one-dose screen, 48 h (100 = growth as untreated, 0 = no growth, -100 = all killed)
Conditions in all cases: 10 µM unless noted
[1] = test system: DU-145 prostate
[2] = test system: K-562 leukemia
[3] = test system: MALME-3M melanoma
[4] = test system: MDA-MB-231 breast
[5] = test system: RXF 393 renal
[6] = test system: SF-268 CNS
[7] = test system: SF-295 CNS
[8] = test system: SF-539 CNS
[9] = test system: UACC-257 melanoma
[10] = test system: M14 melanoma

Measured: growth

O=CN1N=C(c2ccc(Cl)cc2)CC1c1cccc(Nc2ccnc3cc(Cl)ccc23)c1 (stereo not given)
active: [2] 3.74% | [3] 8.98% | [5] -0.443% | [7] -10.4% | [8] -25.9%
inactive: [1] 14% | [4] 30.6% | [6] 36.7% | [9] 12.1% | [10] 16.2%

NC(=O)NS(=O)(=O)c1ccc(N2N=C(C(F)(F)F)CC2c2cc(C(F)(F)F)cc(C(F)(F)F)c2)cc1 (stereo not given)
inactive: [1] 85.1% | [2] 57.7% | [3] 87.4% | [4] 91.6% | [5] 11.8% | [6] 67.8% | [7] 68.6% | [8] 89.5% | [9] 31.5% | [10] 79.7%

COc1ccc(NS(=O)(=O)N2CCCCC2)cc1
inactive: [1] 116% | [2] 93.8% | [3] 117% | [4] 91.5% | [5] 105% | [6] 98.9% | [7] 113% | [8] 108% | [9] 102% | [10] 102%

COC(=O)Nc1ccc2ccc3c(NC(=O)OC)ccc4ccc1c2c43 (tested in a mixture with another compound)
inactive: [1] 86.9% | [2] 25% | [3] 68.8% | [4] 54.1% | [5] 77.6% | [6] 67.7% | [7] 48.2% | [8] 50.7% | [9] 71.7% | [10] 25.4%

COc1cc(C(=O)/C=C/c2cccc(Nc3ccnc4cc(Cl)ccc34)c2)cc(OC)c1OC
inactive: [9] 30.6%
active: [1] -0.714% | [2] -6.81% | [3] 9.8% | [4] -5.45% | [5] -71.9% | [6] -16.6% | [7] 3.06% | [8] -46.1% | [10] -11.6%

CCOC(=O)/C(=C/CC/C(C)=C/CC/C(C)=C/CCc1ccoc1)CC(=O)N1CCCCC1
inactive: [1] 62.8% | [2] 18.1% | [3] 15.2% | [5] 77.8% | [6] 66.4% | [7] 33% | [8] 76.3% | [9] 12.7% | [10] 31.4%
active: [4] -21.9%

CC(C)CC1NC(=O)C(CCCN)NC(=O)C(C(C)C)NC(=O)C2CCCN2C(=O)C(Cc2ccccc2)NC(=O)C(CC(C)C)NC(=O)C(CCCN)NC(=O)C(C(C)C)NC(=O)C2CCCN2C(=O)C(Cc2ccccc2)NC1=O (stereo not given)
active: [1] -52.5% | [2] -53.1% | [3] -76.3% | [4] -54.4% | [5] -65.7% | [6] -85.4% | [7] -77.4% | [8] -82.5% | [9] -72.9% | [10] -63.8%

Cc1onc(-c2ccccc2Cl)c1C(=O)N[C@@H]1C(=O)N2[C@@H]1SC(C)(C)[C@@H]2C(=O)O
inactive: [1] 123% | [2] 91.6% | [3] 94.2% | [4] 113% | [5] 115% | [6] 110% | [7] 104% | [8] 112% | [9] 108% | [10] 98.2%

N/C(=N\c1nc2ccccc2s1)NC(=O)Nc1ccccc1Cl
inactive: [1] 21.8% | [3] 63.3% | [4] 42.1% | [6] 60.9% | [9] 62.3% | [10] 13.4%
active: [2] 6.5% | [5] -13.9% | [7] 9.08% | [8] -14.2%

CC(C)=CCCC(C)c1ccc(C)c2c1OCN(CC1CCNCC1)C2 (stereo not given)
active: [2] 0.575% | [10] -95.4%
inactive: [1] 93.9% | [3] 94.1% | [4] 68.8% | [5] 55.2% | [6] 93% | [7] 98.7% | [8] 76.9% | [9] 24.6%

O=C1c2cc3c(cc2-c2c1c1ccc(Cl)cc1c(=O)n2CCCNCCO)OCO3
active: [1] -93.7% | [2] -78.3% | [3] -84.8% | [4] -79.5% | [5] -78.6% | [6] -76.7% | [7] -86.9% | [8] -84.6% | [9] -59% | [10] -83.3%

Cc1ccc(C2=NNC(c3sc(Cl)nc3Cl)C2)cc1 (stereo not given)
inactive: [1] 95.6% | [2] 11.7% | [3] 77.6% | [4] 92.1% | [5] 108% | [6] 98.3% | [7] 101% | [8] 118% | [9] 90.6% | [10] 86.5%

COc1ccc(-c2cnc(SCC(=O)Nc3ccc(-c4nc5ccccc5s4)cc3)n2-c2ccc(OC)cc2)cc1
inactive: [1] 120% | [2] 108% | [3] 129% | [4] 111% | [5] 121% | [6] 100% | [7] 113% | [8] 102% | [9] 116% | [10] 112%

N#Cc1c(-c2ccccc2)cc(-c2ccccc2)n(CCCC(=O)O)c1=O
inactive: [1] 111% | [2] 94.1% | [3] 96.5% | [4] 94.9% | [5] 91.5% | [6] 102% | [7] 93.2% | [8] 102% | [9] 96.5% | [10] 96%

C(#Cc1ccccc1C#Cc1ccccn1)c1ccc(OCCCCCCOc2ccc(C#Cc3ccccc3C#Cc3ccccn3)cc2)cc1
inactive: [1] 76.2% | [2] 31.6% | [3] 99.6% | [4] 35.3% | [5] 45.6% | [6] 88.9% | [8] 25.4% | [9] 34.2% | [10] 23.4%
active: [7] -3.2%

NS(=O)(=O)c1cc(C2(O)NC(=O)c3ccccc32)ccc1Cl (stereo not given)
inactive: [1] 116% | [2] 111% | [3] 95.4% | [4] 112% | [5] 109% | [6] 109% | [7] 103% | [8] 97.7% | [9] 112% | [10] 104%

CC(C)N(Cc1ccccc1)c1c(Cl)ssc1=O
inactive: [1] 94.9% | [2] 108% | [3] 104% | [4] 89.3% | [5] 74.8% | [6] 118% | [7] 108% | [8] 96% | [9] 94.3% | [10] 91%

CCOC(=O)/C=C1/SC(=Nc2ccc(C#N)cc2)N(Cc2ccco2)C1=O
inactive: [1] 39.2% | [3] 47.6% | [4] 57% | [6] 73.2% | [7] 88.8% | [8] 38.1% | [9] 54.9% | [10] 25.8%
active: [2] 8.76% | [5] -23.9%

CCOC(=O)c1sc(NC(=O)COc2cccc(/C=C3\Cc4ccc(Cl)cc4C3=O)c2)nc1C
inactive: [1] 117% | [2] 89.9% | [3] 138% | [4] 81.1% | [5] 131% | [6] 116% | [7] 125% | [8] 107% | [9] 110% | [10] 110%

COc1ccc(-c2cc(-c3cccnc3)nc(S(=O)(=O)CC(=O)Nc3ccc(C)cc3)c2C#N)cc1OC
inactive: [1] 95% | [2] 102% | [3] 94.7% | [4] 77.6% | [5] 90.4% | [6] 83.5% | [7] 97.9% | [8] 95.1% | [9] 104% | [10] 111%

Cc1ccc(-c2csc(N)n2)cc1
inactive: [1] 123% | [2] 94.4% | [3] 124% | [4] 96.6% | [5] 110% | [6] 101% | [7] 110% | [8] 102% | [9] 79.9% | [10] 102%

CNNc1ncnc2c1cnn2-c1ccc(S(N)(=O)=O)cc1
inactive: [1] 112% | [2] 78.3% | [3] 112% | [4] 89.5% | [5] 16% | [6] 106% | [7] 84% | [8] 93.8% | [9] 89% | [10] 95%

O=C1C2C(C(=O)N1CC[Se][Se]CCN1C(=O)C3C(C1=O)[C@H]1C=C[C@@H]3C1)[C@H]1C=C[C@@H]2C1 (stereo not given in full)
active: [1] -46.7% | [2] 7.86% | [3] -35.6% | [4] -33.8% | [5] -89% | [6] -45.8% | [7] -78.2% | [8] -86.7% | [9] -63.8% | [10] -20%

O=C(Nc1ccccc1)P(=O)(O)c1ccccc1
inactive: [1] 108% | [2] 95.7% | [3] 123% | [4] 100% | [5] 105% | [6] 98.5% | [7] 122% | [8] 90.2% | [9] 96.5% | [10] 103%
